# TDP1 cell CPT = DT40-hTDP1 cell growth loss with CPT; chicken DT40 Tdp1-/-;hTDP1 cells + 20 nM CPT, ATP luminescence, 48 h; Potency, µM (titrated, usually from 46.2 µM), for inactives: top-dose activity change, negative = growth inhibition, hits mostly inhibitors; 420,000 tested, 12% active; note: potency is the fitted concentration of half-maximal effect; % is set by controls: 0 for no effect and ±100 for the full control effect; nearly all actives have a fitted effect of over 55% in size
#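 Chicken DT40 Tdp1-/- cells complemented with human TDP1, 400 cells/well, exposed to compounds plus 20 nM camptothecin for at least 48 h at 37 C; viability read as ATP content by CellTiter-Glo luminescence.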
# TDP1 cell noCPT = qHTS for Inhibitors of human tyrosyl-DNA phosphodiesterase 1 (TDP1): qHTS in cells in absence of CPT. DT40 Tdp1-/- hTDP1 cells, no CPT, ATP luminescence, 48 h. Potency, µM (titrated, usually from 46.2 µM), inactives show at the highest dose activity change, negative = growth inhibition, most hits filed as inhibitors. 420,000 tested, 15% active; note: potency is the fitted concentration of half-maximal effect; % is set by controls: 0 for no effect and ±100 for the full control effect; nearly all actives have a fitted effect of over 55% in size
#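 Chicken DT40 Tdp1-/- cells complemented with human TDP1, screened without camptothecin (DMSO vehicle only), 400 cells/well. Compounds pin-transferred, cells incubated at 37 °C for at least 48 hr. Growth read as ATP-dependent luminescence (CellTiter-Glo, 30 min at RT).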
# TDP1 inh = inhibitors of human tyrosyl-DNA phosphodiesterase TDP1; 350,000 tested, 0.28% active; AID 485290; Potency, µM (series often up to 130 µM), for the others: top-dose activity change, negative = inhibition, actives largely listed as inhibitors; recombinant TDP1, AlphaScreen DNA substrate cleavage; Q9NUW8; note: potency is the fitted concentration of half-maximal effect; % is set by controls: 0 for no effect and ±100 for the full control effect; nearly all actives have a fitted effect of over 40% in size
# Target sequence (Q9NUW8 whole entry, looked up): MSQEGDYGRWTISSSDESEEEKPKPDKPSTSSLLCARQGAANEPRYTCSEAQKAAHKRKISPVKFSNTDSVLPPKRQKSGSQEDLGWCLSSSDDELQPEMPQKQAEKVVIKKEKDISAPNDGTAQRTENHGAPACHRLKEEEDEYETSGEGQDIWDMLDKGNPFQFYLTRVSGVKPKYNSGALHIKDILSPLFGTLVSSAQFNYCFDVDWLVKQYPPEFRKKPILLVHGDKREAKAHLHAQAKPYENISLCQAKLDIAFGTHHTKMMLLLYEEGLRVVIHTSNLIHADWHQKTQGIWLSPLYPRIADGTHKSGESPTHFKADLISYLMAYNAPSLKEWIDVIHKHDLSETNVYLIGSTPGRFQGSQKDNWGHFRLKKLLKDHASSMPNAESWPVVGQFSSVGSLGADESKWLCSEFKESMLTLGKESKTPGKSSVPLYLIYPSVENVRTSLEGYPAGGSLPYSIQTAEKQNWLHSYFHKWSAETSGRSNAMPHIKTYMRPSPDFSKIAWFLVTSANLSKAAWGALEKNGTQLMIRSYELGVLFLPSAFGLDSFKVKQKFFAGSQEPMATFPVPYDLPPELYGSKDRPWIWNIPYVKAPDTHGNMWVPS
#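 Enzyme-compound mixtures sat 15 min at room temperature, followed by a 5 min reaction with 15 nM final substrate and 10 min with AlphaScreen beads. Recombinant human Tdp1 was used at 1 nM final.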
# HepG2 viability = kills HepG2 cells in TGF-b inhibitor counter-screen; HepG2 CAGA-GFP viability, ATP luminescence, 18 h; Potency, µM (highest dose often 46.1 µM), without a hit: at the highest dose activity change, negative = cytotoxicity, hits mostly cytotoxic; 410,000 tested, 0.76% active; note: potency is the fitted concentration of half-maximal effect
#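 HepG2 CAGA-GFP cells (1000/well, DMEM with 1% FBS) received compound, then TGF-beta at 500 pg/mL final, and were incubated 18 hours at 37 degrees C. Viability was read by CellTiter-Glo luminescence. Media-only wells were set as complete cell-killing and DMSO as no toxicity.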
# TGFb inhibitor = blocks TGF-b signaling; HepG2 CAGA-GFP TGF-b/SMAD3 reporter, GFP fluorescence, 18 h; TGF-beta stimulated, 500 pg/mL final; Potency, µM (doses to about 46.1 µM), for inactives: top-dose activity, negative = inhibition, hits mostly inhibitors; 410,000 tested, 1.2% active; note: potency is the fitted concentration of half-maximal effect; % is set by controls: 0 for no effect and ±100 for the full control effect; nearly all actives have a fitted effect of over 65% in size
#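 GFP signal (ex488/em500-530) from TGF-beta-stimulated HEPG2 CAGA-GFP cells, 500 pg/mL final, 18 h at 37 degrees C in DMEM plus 1% FBS, normalized to unstimulated and DMSO-stimulated controls.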
# IL1B secr inh = inflammasome signaling inhibition, IL-1 beta readout. 360,000 tested, 4.7% active. activity change, % at 57.5 µM. AID 743279. THP-1 LPS/ATP IL-1B secretion, AlphaLISA, 16 h; hits give low values; in the data active = activity change below about -50%; inconclusive = mostly about -30% to -49%; note: % is set by controls: 0 for no effect and ±100 for the full control effect
#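 Secreted IL-1B measured by AlphaLISA bead assay after 16 h compound exposure of THP-1 cells; compounds (final up to 57.5 uM) added 1 h before LPS (250 ng/mL) and ATP (1.25 mM) stimulation; lower signal means less secretion.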
# * = called active by the depositor; ? = inconclusive; nt = no result shown; [ ] = another dose, or the depositor's remark. Rows were chosen to be rich in hits. Some 19% of all compounds tested hit in one or more screens of this group. Unless noted, calls come from the whole dose curve; as a rule, active = well fitted curve in the direction sought with a large enough effect; inconclusive = small, poorly fitted or top-dose-only effect, or another doubt; inactive = no such curve, though single readings can be large; an effect the other way counts as inactive or inconclusive.
SMILES,TDP1 cell CPT,TDP1 cell noCPT,TDP1 inh,HepG2 viability,TGFb inhibitor,IL1B secr inh
NC(=O)C1(N2CCCCC2)CCN(C(=O)Nc2ccc(F)cc2F)CC1,4.8%,-1.6%,1.2%,8.3%,nt,nt
CCCCCc1cc(=O)oc2c(C(CCN3CCCC3)c3ccc(N(C)C)cc3)c(OC)cc(OC)c12 (centres undefined),14.6µM*,8.2µM*,10.7%,12.6µM*,?,-76.3*
N#Cc1c(NC(=S)NC(=O)c2ccccc2)sc2c1CCC2,18.4µM*,?,2.3%,-7.5%,-28.6%,0.0
Cc1ccc(S(=O)(=O)N2C[C@@H]3[C@H]4CC[C@H](C4)[C@@H]3[C@@H](C)[C@H]2c2ccco2)cc1,14.6µM*,14.6µM*,2.7%[56.1 µM],-2.7%,?,44.6
COc1ccc(Cn2nc(-c3ccccc3)c(N3CCCCC3)cc2=O)cc1,?,11.6µM*,6.3%,22.4µM*,?,-231.5*
O=C(NCc1ccccc1Cl)C1CCN(S(=O)(=O)N2CCCCCC2)CC1,?,17.8µM*,-4.0%,-9.7%,7.0%,-2.7
Cc1oc2ncnc(N3CCOCC3)c2c1C(=O)Nc1ccc(Br)cc1F,8.6%,-14.2%,2.9%,-17.4%,5.6%,nt
COc1cc(C(=O)Nc2ccc(NC(=O)c3ccc(C(C)(C)C)cc3)cc2)cc(OC)c1OC,2.91µM*,3.26µM*,1.9%[2.28 µM],-22.2%,1.3%,nt
COc1ccc(-c2csc3nc(-c4ccc(F)cc4)oc(=O)c23)cc1OC,?,8.4%,0.0%,-12.7%,1.1%,nt
COC(=O)c1c(NC(=O)c2cc(OC)c(OC)c(OC)c2Br)sc2c1CCC(C)C2 (centres undefined),?,20.6µM*,nt,2.5%,0.3%,nt
CCOC(=O)N1CCN(C(=O)CSc2ccc3nnc(-c4cccnc4)n3n2)CC1,?,18.4µM*,1.2%,-7.5%,-6.5%,-27.8
CCCCOC(=O)c1ccc(NC(=O)COC(=O)c2ccc3ncsc3c2)cc1,-28.0%,-13.2%,1.8%,-10.9%,3.4%,-6.5
COc1ccccc1-n1c(SCC(=O)NCC2CCCO2)nc2c([nH]c3ccccc32)c1=O (centres undefined),-14.6%,-1.6%,4.0%,1.4%,-7.6%,-9.3
Cc1c(C(=O)Oc2cccc3cccnc23)oc2ccccc12,?,?,8.2%,11.2µM*,?,?
Cc1ccc(NC(=O)Nc2nc3ccccc3s2)cc1NC(=O)Nc1nc2ccccc2s1,?,13µM*,2.9%,3.4%,3.3%,8.7
CCCn1c(C2CCCN2c2nc(-c3cccc(Br)c3)cs2)nc2cc(Cl)c(Cl)cc21 (centres undefined),?,18.4µM*,nt,-18.8%,-17.7%,-5.6
Cc1ccc(-c2nnc(N3CCN(C(=O)COc4cccc(C)c4)CC3)c3ccccc23)cc1,?,?,6.0%,-16.0%,?,-86.5*
CCCCn1c(N)c(N(CC(C)C)C(=O)CSc2nn(-c3ccc(F)cc3)c(=S)s2)c(=O)[nH]c1=O,?,-2.7%,nt,-5.0%,-24.9%,-2.9
Cc1c(CCOC(=O)c2ccccc2)sc[n+]1CC(=O)c1ccc(Br)cc1,?,?,12.0%[0.0935 µM],-6.0%,-1.5%,-64.6*
Cc1ccc(S(=O)(=O)N(C)C)cc1NC(=O)CCCNC(=O)c1ccc(Cl)cc1,4.2%,-2.6%,-11.5%,13.5%,-0.4%,-5.8
CCn1cc(C(=O)OCC(=O)Nc2c(C)cccc2C)c(=O)c2ccc(C)nc21,16.4µM*,23.1µM*,0.0%,-2.4%,-11.7%,0.0
COC(=O)[C@]12CCCCC=C1N(CCC1=CCCCC1)C(=O)[C@H](CC(=O)NCCCCc1ccccc1)C2,?,18.4µM*,nt,nt,nt,?
CNC(=S)N(Cc1ccc2c(c1)OCO2)C1CC(=O)N(c2ccc(F)cc2)C1=O (centres undefined),?,20.6µM*,2.1%,23.1%,7.6%,25.4
C=CCn1c(NCc2ccccc2OC)nc2ccccc21,-26.4%,?,nt,-6.9%,1.8%,-13.2
CCOCCOC(=O)c1ccc(NC(=O)c2cc3ccccc3o2)cc1,-16.3%,-27.7%,nt,-18.3%,1.7%,26.7
SMILES,TDP1 cell CPT,TDP1 cell noCPT,TDP1 inh,HepG2 viability,TGFb inhibitor,IL1B secr inh
Cn1c(=O)c2c(SCC(=O)Nc3ccc4c(c3)OCCO4)nc(CC(C)(C)C)nc2n(C)c1=O,25.9µM*,?,3.3%,4.9%,7.6%,7.3
Cc1cccc(C)c1-n1c(C)cc(/C=N\Nc2ccc([N+](=O)[O-])cn2)c1C,?,14.6µM*,3.8%,-23.9%,?,-22.0
CCc1ccc(C(=O)CSC2=C(C#N)C(c3ccco3)C(C(C)=O)=C(C)N2)cc1 (centres undefined),?,?,-1.0%,-43.9%,-2.6%,nt
C/C(=N\NC(=O)c1ccc(C)cc1C)c1ccc2c(c1)Nc1ccccc1S2,?,16.4µM*,5.4%,-21.2%,0.0%,26.9
Cc1c(C(=O)N2CCC[C@H]2C(N)=O)oc2c(F)cccc12,-18.0%,17.3%,1.1%,6.5%,-0.7%,0.0
C[C@@H](CO)NC(=O)c1[nH]cnc1C(=O)Nc1ccc(CNC(=O)OC(C)(C)C)cc1,23.1µM*,11.6µM*,nt,-1.2%,7.4%,-3.9
Cc1cccc(CS(=O)(=O)c2cn(CC(=O)N3CCOCC3)c3ccccc23)c1,-1.7%,-14.9%,5.1%,-1.3%,-5.0%,0.0
CN(CC(=O)Nc1cccc(F)c1)C(=O)c1cc(-c2ccco2)nc2ccccc12,?,?,nt,-13.5%,16.0%,-9.6
COc1ccccc1N(CCC#N)C(=O)COC(=O)CCC(=O)c1ccc(F)cc1,2.1%,-7.3%,0.0%,-13.8%,-6.4%,4.2
COc1ccc(CCNC(=O)c2cc3c(=O)n(C)c4ccccc4c3n2C)cc1OC,?,16.4µM*,1.9%,-2.3%,-2.8%,-3.1
CC(Oc1ccc(Br)cc1)c1nc2c3ccccc3nc(=S)n2[nH]1 (centres undefined),?,14.6µM*,8.6%,-5.6%,?,13.6
N#CC(c1ccccc1)c1ccc(C(=O)c2ccc(F)cc2)cc1 (centres undefined),-55.6%,23.1µM*,2.0%,-4.2%,?,4.0
O=c1c(-c2ccc(F)cc2)nc2cnc(Oc3ccccc3)nc2n1C[C@H]1CCCO1,-28.4%,?,nt,nt,nt,nt
Cc1ccc(C(=O)N2CC=C(c3ccccc3)CC2)o1,?,?,nt,-11.0%,-1.5%,-21.1
Cc1csc(NC(=O)C(Cc2ccccc2)n2cccc2)n1 (centres undefined),29.1µM*,?,5.3%,-6.4%,?,-17.7
O=C(C[C@H]1C[C@H](C(=O)N2CCOCC2)[C@@]2(CCC3CCCC3)c3[nH]c4cc(-c5ccco5)ccc4c3CCN2C1=O)NCCN1CCOCC1,23.1µM*,?,4.0%[56.1 µM],-85.8%,?,-13.0
Cc1cccc(C(=O)N2CCc3cc(-c4nc(NC(=O)CN5CCCC5)sc4C)ccc32)c1,?,?,nt,-26.2%,5.0%,-10.4
